Source: PubChem BioAssay (EPA / NIEHS)
Activity calls are given as the source filed them. How the source made its calls: active means hit-call score of the fitted dose curve at least 0.9, where 1 is the maximum; inactive means score below 0.9.

target: Myc proto-oncogene protein (Homo sapiens) (UniProt P01106); assay: ATG_Myc_CIS: Attagene CIS-FACTORIAL HepG2 Assay for human Myelocytomatosis (Myc) Proto-Oncogene Transcription Factor (AID 2282990); details: HepG2, Attagene cis-reporter transcription factor activity; actives raise or lower the signal
Sequence (P01106 whole entry, looked up): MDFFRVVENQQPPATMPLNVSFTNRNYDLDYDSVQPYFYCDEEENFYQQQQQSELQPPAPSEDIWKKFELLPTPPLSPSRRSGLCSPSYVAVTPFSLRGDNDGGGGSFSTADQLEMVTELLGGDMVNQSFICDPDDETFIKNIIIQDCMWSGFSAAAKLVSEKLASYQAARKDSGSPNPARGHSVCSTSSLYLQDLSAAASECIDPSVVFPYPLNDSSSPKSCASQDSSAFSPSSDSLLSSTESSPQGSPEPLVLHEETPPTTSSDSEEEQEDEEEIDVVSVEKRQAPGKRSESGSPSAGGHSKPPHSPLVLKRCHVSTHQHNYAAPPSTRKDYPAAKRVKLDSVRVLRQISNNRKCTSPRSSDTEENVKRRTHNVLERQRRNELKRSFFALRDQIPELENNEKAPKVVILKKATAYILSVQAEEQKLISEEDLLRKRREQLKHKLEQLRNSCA
Method: ATG_CIS is a cell-based, multiplexed-readout assay that uses HepG2, a human liver cell line, with measurements taken at 24 hours after chemical dosing in a 24-well plate.ATG_Myc_CIS is one of 52 assay component(s) measured or calculated from the ATG_CIS assay. It is designed to make measurements of mRNA induction, a form of inducible reporter, as detected with fluorescence intensity signals by Reverse transcription polymerase chain reaction (RT-PCR) and Capillary electrophoresis technology.Data from the assay component ATG_Myc_CIS was analyzed into 1 assay endpoint. This assay endpoint, ATG_Myc_CIS, was analyzed with bidirectional fitting relative to DMSO as the negative control and baseline of activity. Using a type of inducible reporter, measures of mRNA for gain or loss-of-signal activity can be used to understand the reporter gene at the transcription factor-level as they relate to the gene MYC. Furthermore, this assay endpoint can be referred to as a primary readout, because this assay has produced multiple assay endpoints where this one serves a reporter gene function. To generalize the intended target to other relatable targets, this assay endpoint is annotated to the dna binding intended target family, where the subfamily is basic helix-loop-helix leucine zipper.
Human liver HepG2 cells are transiently transfected with multiple reporter transcription units (MRTUs) in 6-well plates using FuGene 6 reagent (Roche; 3 ml FuGene/1 mg DNA). The MRTU constructs are regulated by a cis-regulating element (promoter). […] A major difference between the CIS and TRANS system is that in CIS activities of endogenous TFs are measured, whereas the TRANS assay evaluates changes in activities of exogenous, chimeric NR-Gal4 proteins. […] At the end of 24 hour incubation, total RNA was isolated using TriZol reagent (Invitrogen). The isolated RNA is then reverse-transcribed using oligo(dT) primer and Mo-MLV reverse transcriptase (Invitrogen) with DNAse I (Ambion) treatment for 30 min. The one-tenth of the produced cDNA was amplified by PCR using Taq DNA polymerase (Invitrogen) and two reporter sequence-specific primers. The PCR products were fluorescently labeled by primer extension with 6-arboxyfluorescein (6-FAM) 5'-labeled reporter sequence-specific primer (2 min at 95 C, 20 s at 68 C and 10 min at 72 C) and these products were digested with 5U of HpaI (New England Biolabs) for 2h at 37 C. The fragments were purified using Qiaquick PCR columns (Qiagen), analyzed on an ABI 3130xL genetic analyzer (Applied Biosystems) with peak positions identified by using a set of X-rhodamine (ROX)-labeled MapMarker1000 molecular weight standards (BioVentures). The raw capillary electrophoresis data was processed using Attagraph software (Attagene).

Row | Compound | outcome | AC50
1 | Cc1ccncc1 | inactive | –
2 | CCCCCCOc1ccc(O)cc1 | inactive | –
3 | [Na+] | inactive | –
4 | O=C1CCC(=O)N1 | inactive | –
5 | CCCCCCCC(=O)N(C)C | inactive | –
6 | C=CC(=O)OCCCCCC | inactive | –
7 | CCCCC/C=C\C=C\C(=O)OCC | inactive | –
8 | O=C1CCCCCCCCCCCC(=O)OCCO1 | inactive | –
9 | CCCCCCCCOC(C)=O | inactive | –
10 | N#CCCCC(C#N)CCC#N (stereo not given) | inactive | –
11 | CCCC1CCOC(C)S1 (stereo not given) | inactive | –
12 | CN(C)C(=O)Nc1ccccc1 | inactive | –
13 | COc1ccc(C(C)=O)cc1 | inactive | –
14 | C=C(C)C(=O)OCCC(C)OC(=O)C(=C)C (stereo not given) | inactive | –
15 | O=S(=O)(O)c1cc(S(=O)(=O)O)c2c(N=Nc3ccccc3)c(O)ccc2c1 | inactive | –
16 | Cc1ccccc1S | – | 45 µM (active)
17 | CCOc1ccc(NC(C)=O)cc1 | inactive | –
18 | CC(=O)C1=C(C)[C@@H]2C[C@@]3(C1)[C@H](C)CC[C@H]3C2(C)C | inactive | –
19 | C=C/C(C)=C/C/C=C(\C)CCC=C(C)C | inactive | –
20 | O=C(c1ccc(OCCN2CCCCC2)cc1)c1c(-c2ccc(O)cc2)sc2cc(O)ccc12 | inactive | –

Row | Compound | outcome | AC50
21 | Nc1ccc(O)c(N)c1 | inactive | –
22 | CC(=O)CCC=C(C)CCC=C(C)C | inactive | –
23 | CCCCOCC(C)OCC(C)O (stereo not given) | inactive | –
24 | CCCO[Si](OCCC)(OCCC)OCCC | inactive | –
25 | C=CCCCCCCCCC(=O)OCC | inactive | –
26 | CCC(C)(C)c1cc(O)c(C(C)(C)CC)cc1O | inactive | –
27 | C=CC(O)CCCCC (stereo not given) | inactive | –
28 | C[N+](C)(C)CCO | inactive | –
29 | O=C(C=Cc1ccccc1)OCCCc1ccccc1 | inactive | –
30 | COC(=O)c1ccc(C(=O)OC)cc1 | inactive | –
31 | CCCCCCCCSCc1cc(C)c(O)c(CSCCCCCCCC)c1 | inactive | –
32 | CN(C)C | inactive | –
33 | CC(=O)Nc1cc(S(=O)(=O)O)cc2cc(S(=O)(=O)O)c(N=Nc3ccccc3)c(O)c12 | inactive | –
34 | CCCCCC1CCC(=O)O1 (stereo not given) | inactive | –
35 | CN(C)CCC=C1c2ccccc2CCc2ccccc21 | inactive | –
36 | [O-]/[N+](=N\O)c1ccccc1 | inactive | –
37 | CC(=O)N(C)C | inactive | –
38 | CCCCCCCCCC(=O)OCC | inactive | –
39 | CC(C)N(c1ccccc1)C(C)C | inactive | –
40 | Nc1ccc(N)c([N+](=O)[O-])c1 | inactive | –
